About 2,200 (0.69%) of roughly 320,000 compounds were called active. The full list was thinned out, with actives kept by preference. Values without a mark were called inactive.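 Rule for the calls: active = inhibition above the mean of all tested compounds plus 3 SD, cutoff set per campaign (cut at about 30% in these data); inactive = the rest.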

The target of this experiment is Bcl-2-like protein 1 (Homo sapiens) (UniProt Q07817). In words: inhibitors of human Bcl-xL, primary screen, biochemical, fluorescence polarization, HTS (AID 2129).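 Note: 0% = DMSO wells and 100% = unlabeled Bim-BH3 peptide competitor; inhibitors lower millipolarization by displacing the labeled peptide.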 To be noted: GST-Bcl-xL / FITC-Bim BH3 peptide fluorescence polarization; at 10.9 µM; stronger effect = higher value. In general terms: In fluorescence polarisation assays a small probe gives low polarisation when free and higher when bound to something large.
Chain of Bcl-2-like protein 1 (Homo sapiens) (Q07817 whole entry, looked up): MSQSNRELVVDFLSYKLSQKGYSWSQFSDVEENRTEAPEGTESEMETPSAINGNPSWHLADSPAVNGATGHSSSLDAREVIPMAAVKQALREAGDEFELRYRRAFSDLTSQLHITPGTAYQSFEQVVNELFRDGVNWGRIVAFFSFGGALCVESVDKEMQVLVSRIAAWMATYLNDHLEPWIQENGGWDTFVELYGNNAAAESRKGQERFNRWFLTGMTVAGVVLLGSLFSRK
For the molecule `COc1ccc(N2C(=O)/C(=C/c3ccco3)C(=O)NC2=S)cc1`, the inhibition (usually the change of the read-out against control, counted positive when it falls) is 32.5% (active).

On to `N#CC1=C(N)Oc2c(c(=O)oc3ccccc23)C1c1ccccc1OC(=O)c1cccs1` (stereo not given), for which the inhibition is 3.02%.

For the molecule `COc1ccc(CN2C(=O)NC(=O)/C(=C\c3ccc(OC)c(OC)c3OC)C2=O)cc1`, the inhibition was -7.16%.

In the case of `O=c1c2ccccc2nc(/C=C/c2ccc(F)cc2)n1-c1ccccc1O`, the inhibition is 0.24%.

With `CCNc1nc2[nH]c(=O)c3c(c2s1)OC(N)=C(C#N)C3c1cccs1` (stereo not given), the inhibition was 30.4% (active).

With `Cc1ccc(N(C)C(=O)Oc2cccc3ccc(C)nc23)cc1`, the inhibition is 0.48%.

For the molecule `O=C1NC(=O)N(c2ccccc2)C(=O)/C1=C/c1ccc([N+](=O)[O-])s1`, the inhibition is 26.3%.

For the molecule `COc1cccc(N2C(=O)NC(=O)/C(=C\c3cn(C)c4ccccc34)C2=O)c1`, the inhibition is 36.2% (active).

With `CC(=NC1CCN(Cc2ccccc2)CC1)c1c(O)n(C)c(=O)n(C)c1=O`, the inhibition was 14.7%.

Turning to `Cc1cccc(NC(=O)OC2CN3CCC2CC3)c1` (stereo not given), the inhibition was -2.32%.

Regarding `NCCc1c[nH]c2ccc(O)cc12`, the inhibition was 4.75%.

With `Cc1cc(/C=C2/C(=O)NC(=O)N(Cc3ccco3)C2=O)c(C)n1-c1ccc(C(=O)O)cc1`, the inhibition was -1.1%.

`Cc1ccccc1N1C(=O)NC(=O)/C(=C\c2cc(C)n(C)c2C)C1=O`: the inhibition is 2.98%.

For `Cc1ccc2c(c1)C1CN(C)CCC1N2C(=O)Cn1nnc(-c2ccccc2F)n1` (stereo not given), the inhibition is 4.75%.

As for `Cc1ccc(-n2c(O)c(C=NCC3CCCO3)c(=O)[nH]c2=O)c(C)c1` (stereo not given), the inhibition is -2.2%.

The record behind these values is PubChem BioAssay AID2129 (The Scripps Research Institute Molecular Screening Center, 2009).
